Screen size: about 310,000 compounds; about 14,000 (4.5%) showed an effect of 50% or more. The effect is printed as a negative number. Only a selection was taken, and strong results are over-represented in it overall.

Data on 26 compounds can be found in publication PMC4336329 (PLoS ONE, 2015).
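Note: peak tail current of the secondary pulse compared with the same well before compound.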

The target of the assay is human ether-à-go-go-related gene (hERG) potassium channel (human, UniProt Q12809). The assay is described as follows: primary screen, population patch clamp on CHO cells stably expressing hERG; higher = less effect of the substance.
human ether-à-go-go-related gene (hERG) potassium channel, sequence (Q12809 whole entry, looked up): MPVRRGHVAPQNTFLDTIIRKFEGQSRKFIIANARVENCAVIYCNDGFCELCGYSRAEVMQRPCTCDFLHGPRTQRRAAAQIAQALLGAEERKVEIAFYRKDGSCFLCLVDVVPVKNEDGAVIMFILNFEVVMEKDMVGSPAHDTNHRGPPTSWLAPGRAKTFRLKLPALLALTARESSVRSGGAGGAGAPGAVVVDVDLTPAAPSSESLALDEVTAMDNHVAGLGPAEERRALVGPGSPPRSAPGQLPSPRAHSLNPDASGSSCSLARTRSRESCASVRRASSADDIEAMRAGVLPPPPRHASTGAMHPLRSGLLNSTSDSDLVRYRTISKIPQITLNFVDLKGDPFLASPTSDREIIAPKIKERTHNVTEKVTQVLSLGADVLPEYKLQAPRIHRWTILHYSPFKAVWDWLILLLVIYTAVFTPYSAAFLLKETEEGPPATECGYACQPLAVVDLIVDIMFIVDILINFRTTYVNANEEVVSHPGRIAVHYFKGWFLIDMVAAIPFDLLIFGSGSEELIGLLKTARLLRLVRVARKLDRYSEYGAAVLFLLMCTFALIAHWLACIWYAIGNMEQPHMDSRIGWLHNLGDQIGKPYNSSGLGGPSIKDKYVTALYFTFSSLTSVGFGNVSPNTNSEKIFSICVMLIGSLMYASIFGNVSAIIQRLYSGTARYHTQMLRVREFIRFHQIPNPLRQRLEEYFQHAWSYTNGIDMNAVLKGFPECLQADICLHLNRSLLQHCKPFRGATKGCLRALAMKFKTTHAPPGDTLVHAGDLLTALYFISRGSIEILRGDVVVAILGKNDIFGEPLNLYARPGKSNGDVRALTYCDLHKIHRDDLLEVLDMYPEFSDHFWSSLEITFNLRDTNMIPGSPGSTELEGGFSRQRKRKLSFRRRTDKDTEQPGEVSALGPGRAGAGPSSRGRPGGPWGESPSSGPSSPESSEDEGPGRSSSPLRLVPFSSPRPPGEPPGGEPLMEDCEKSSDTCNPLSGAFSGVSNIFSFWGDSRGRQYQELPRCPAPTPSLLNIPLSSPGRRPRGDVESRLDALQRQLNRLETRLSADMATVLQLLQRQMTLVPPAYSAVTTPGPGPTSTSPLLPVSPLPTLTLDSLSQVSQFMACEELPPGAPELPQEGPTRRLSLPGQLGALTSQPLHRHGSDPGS
`CCCCOc1ccc(CSc2nnc(C)n2N)cc1[N+](=O)[O-]`: the “hERG current change (%, negative = inhibition) at 10uM” value is -31.5%.

Take `CSc1sc(C(=O)N2CCCCC2)c(-c2cccs2)c1C#N`: the “hERG current change (%, negative = inhibition) at 10uM” value was -27.7%.

Consider `Br.CCn1c(=N)n(CC(=O)c2ccc(OC)cc2)c2ccccc21`, for which the “hERG current change (%, negative = inhibition) at 10uM” value is on record as -18.6%.

As to `Cl.O=C(O)c1cc(S(=O)(=O)N2CCN(C(c3ccccc3)c3ccccc3)CC2)ccc1Cl`, the “hERG current change (%, negative = inhibition) at 10uM” value came to 14.7%.

Take `Cc1ccc(CSc2nnc(-c3ccncc3)n2C)cc1`: the “hERG current change (%, negative = inhibition) at 10uM” value is recorded as 4.36%.

As for `NC(=O)CCN1CCN(Cc2nc(C(c3ccccc3)c3ccccc3)no2)CC1`, the “hERG current change (%, negative = inhibition) at 10uM” value came out at -25.6%.

Consider `COc1ccc(Nc2nc(C)c(-c3ccccc3)s2)cc1`, for which the “hERG current change (%, negative = inhibition) at 10uM” value was 14.9%.

For the compound `COc1ccc2[nH]c(CN3CCC(CO)(CCOc4ccccc4)CC3)c(C)c2c1`, the “hERG current change (%, negative = inhibition) at 10uM” value came out at -45.3%.

Consider `CCOC(=O)c1c(C)noc1CP(=O)(c1ccccc1)c1ccccc1`, for which the “hERG current change (%, negative = inhibition) at 10uM” value stood at -6.61%.

For the compound `COc1ccc(CNc2nc3ccccc3n2C)c(OC)c1`, the “hERG current change (%, negative = inhibition) at 10uM” value is -25%.

For `Cc1cccc(C(=O)Nc2ccc(C(=O)Nc3ccc(O)cc3)cc2)c1`, the “hERG current change (%, negative = inhibition) at 10uM” value was found to be 12.5%.

As for `CCc1cccc(C)c1NC(=O)CN(C)S(=O)(=O)c1ccc(-c2ccc(=O)[nH]n2)s1`, the “hERG current change (%, negative = inhibition) at 10uM” value is recorded as -55.3%.

For `O=P(C1=C(N2CCOCC2)/C(=C\c2ccccc2)CC1)(N1CCOCC1)N1CCOCC1`, the “hERG current change (%, negative = inhibition) at 10uM” value is given as -25.3%.

Take `Cc1ccc(C2=CC(c3ccc(C)cc3)n3ncnc3N2)cc1` (centres unmarked): the “hERG current change (%, negative = inhibition) at 10uM” value is given as -17.6%.

As to `CCOc1ncccc1C(=O)NC(C)CCc1ccccc1` (centres unmarked), the “hERG current change (%, negative = inhibition) at 10uM” value is given as -6.92%.

For `COc1ccccc1NS(=O)(=O)c1ccc2oc(SC)nc2c1`, the “hERG current change (%, negative = inhibition) at 10uM” value stood at 2.84%.

Take `Cc1c(Cl)cccc1Nc1nc(N)nc(CN2CCCCCC2)n1`: the “hERG current change (%, negative = inhibition) at 10uM” value was -74.6%.

`CCOC(=O)Cn1c(CN2CCOCC2)nc2c1c(=O)[nH]c(=O)n2C`: the “hERG current change (%, negative = inhibition) at 10uM” value stood at 7.2%.

`CN(C)CCCN(C(=O)c1ccc(C(=O)c2ccccc2)cc1)c1nc2c(F)cccc2s1`: the “hERG current change (%, negative = inhibition) at 10uM” value was -67.3%.

For `CC1(C)Oc2ccc3ccc(=O)oc3c2C(/C=N/O)C1=O` (centres unmarked), the “hERG current change (%, negative = inhibition) at 10uM” value amounted to 3.87%.

Regarding `Cc1ccccc1CSc1nnc(-c2ccco2)n1Cc1ccco1`, the “hERG current change (%, negative = inhibition) at 10uM” value is given as -75.4%.

As to `CCNC(=S)N/N=C/c1cccs1`, the “hERG current change (%, negative = inhibition) at 10uM” value is listed as 6.26%.

On to `Cc1oc2ccc(O)c(CN3CCOCC3)c2c1C(=O)c1ccc(Cl)cc1`, for which the “hERG current change (%, negative = inhibition) at 10uM” value stood at -41%.

For `COc1ccc(N2C(=O)CN=C2Nc2nc(C)cc(C)n2)cc1OC`, the “hERG current change (%, negative = inhibition) at 10uM” value stood at -4.68%.

For the compound `COc1ccc(NC(=O)c2cncn2-c2ccccc2)cc1`, the “hERG current change (%, negative = inhibition) at 10uM” value turned out to be 13.7%.

With `O=C(COc1ccc([N+](=O)[O-])cc1)NCc1cccnc1`, the “hERG current change (%, negative = inhibition) at 10uM” value is listed as -33.4%.
